Laboratory results published in PubChem BioAssay (EPA / NIEHS).
The source made the active and inactive calls. How the source made its calls: active means hit-call score of the fitted dose curve at least 0.9, where 1 is the maximum; inactive means score below 0.9.

Test: CCTE_Shafer_MEA_acute_cross_correlation_HWHM: CCTE's Neural Acute Assay for Cross Correlation at Half Width at Half Maximum, Shafer Lab (AID 2284026)
Description: CCTE_Shafer_MEA_acute assay is conducted using Axion Biosystems 48 well microelectrode array (MEA) plates and Maestro recording system. Each well of the MEA plate contains a grid of 16 microelectrodes embedded in the culture surface. Electrically active cells, such as neurons, can be cultured over the electrodes, and electrical activity in these cells can be recorded extracellularly. The spontaneous firing of neurons is captured from each electrode on a microsecond timescale providing both temporally and spatially precise data. […] The CCTE_Shafer_MEA_acute assay uses primary cultures of rat cortical neurons. As these cultures mature over time, neural networks develop functional activity and form cohesive networks in which electrical activity can be highly coordinated. Baseline 40-minute recordings are made on days post-plating 13 or 15, followed by a secondary 40-minute recording after chemical exposure.CCTE_Shafer_MEA_acute_cross_correlation_HWHM is a component of the CCTE_Shafer_MEA_acute assay. It measures the distance along the x-axis (phase lag) from the left half maximum height to the center of the cross-correlogram of action potential firing during a recording in a microelectrode array (MEA) using Axion Biosystems Maestro 768 channel amplifier with the AxIS adaptive spike detector. Smaller values indicate a narrower correlogram (greater synchrony). The recordings before and after chemical treatment are used to calculate a percent change in the half width at half maximum of the cross-correlogram in each well.Data from the assay component CCTE_Shafer_MEA_acute_cross_correlation_HWHM was analyzed into 1 assay endpoint. This assay endpoint, CCTE_Shafer_MEA_acute_cross_correlation_HWHM, was analyzed in the negative analysis fitting direction relative to DMSO as the negative control and baseline of activity. Using a type of functional reporter, gain or loss-of-signal activity can be used to understand electrical activity.
Spontaneous activity in the cortical cultures was recorded using an Axion Biosystems Maestro 768 channel amplifier and Axion Integrated Studios (AxIS) v1.8 (or later) software. The amplifier recorded from all channels simultaneously (gain = 1200 x; sampling rate = 12.5 kHz/channel): raw signals were filtered with a Butterworth band-pass filter (300-5000 Hz), which filters out slower local field potentials leaving only fast potentials, i.e., "spikes", arising from extracellular currents associated with action potentials (Pine 2006; Wheeler and Nam 2011). On-line spike detection of filtered signals was conducted with the AxIS adaptive spike detector, using a threshold of 8x the root mean squared (rms) noise on each channel. Any electrodes with rms noise levels greater than 5 uV were grounded (e.g., no data were recorded). Once grounded, an electrode was grounded for the duration of the experiment. All recordings were conducted at 37 C. Wells were deemed usable if on the day of the exposure >/= 10 electrodes were active (defined as >/= 5 spikes/min). On DIV 13 or 15, a minimum of three wells from one cortical culture preparation were treated with each compound (0.03-40 uM). Prior to recording baseline activity, each mwMEA plate was placed in the Maestro at 37 C and allowed to sit for 20 min while firing rates stabilized. Baseline activity (40 min) was recorded before the addition of each compound. An additional 40 min of spontaneous activity was recorded in the presence of each compound. Changes in network parameters relative to baseline were assessed following compound treatment.

Row | Structure (SMILES) | outcome | AC50
1 | CCOC(=O)C(C)OC(=O)c1cc(Oc2ccc(C(F)(F)F)cc2Cl)ccc1[N+](=O)[O-] (stereo unspecified) | inactive | 
2 | CC1(C)C(C(=O)OC(C#N)c2cccc(Oc3ccccc3)c2)C1(C)C (stereo unspecified) |  | 28.6 µM (active)
3 | CC(C)=CC1C(C(=O)OCc2coc(Cc3ccccc3)c2)C1(C)C (stereo unspecified) | inactive | 
4 | COC(=O)N(C(=O)N1CO[C@@]2(C(=O)OC)Cc3cc(Cl)ccc3C2=N1)c1ccc(OC(F)(F)F)cc1 |  | 24.3 µM (active)
5 | CCOc1cc(C(C)(C)C)ccc1C1COC(c2c(F)cccc2F)=N1 (stereo unspecified) |  | 20 µM (active)
6 | CCCC(=NOCC)C1=C(O)CC(CC(C)SCC)CC1=O (stereo unspecified) |  | 30.7 µM (active)
7 | CNC(=O)Oc1cccc2ccccc12 | inactive | 
8 | CCCN(CC)CC1COC2(CCC(C(C)(C)C)CC2)O1 (stereo unspecified) | inactive | 
9 | CCCCC(O)(Cn1cncn1)c1ccc(Cl)cc1Cl (stereo unspecified) | inactive | 
10 | Cc1nc(N(C)C)nc(OC(=O)N(C)C)c1C | inactive | 
11 | CC(C)N1C(=O)N(c2ccccc2)CSC1=NC(C)(C)C |  | 20 µM (active)
12 | N#CN=C1SCCN1Cc1ccc(Cl)nc1 | inactive | 
13 | Cc1c(COC(=O)[C@@H]2[C@H](/C=C(\Cl)C(F)(F)F)C2(C)C)cccc1-c1ccccc1 |  | 2.29 µM (active)
14 | Cn1c(-c2ccccc2)cc(-c2ccccc2)[n+]1C |  | 20 µM (active)
15 | COP(=S)(OC)SCn1nnc2ccccc2c1=O | inactive | 
16 | O=C(Nc1ccccc1-c1ccc(Cl)cc1)c1cccnc1Cl |  | 23.5 µM (active)

Row | Structure (SMILES) | outcome | AC50
17 | Cc1ccc(N=CN(C)C=Nc2ccc(C)cc2C)c(C)c1 | inactive | 
18 | CCOP(=O)(OCC)Oc1nc(Cl)c(Cl)cc1Cl |  | 34.8 µM (active)
19 | COCC(=O)N(c1c(C)cccc1C)C(C)C(=O)OC (stereo unspecified) | inactive | 
20 | Nc1c(Cl)c(F)nc(OCC(=O)O)c1Cl | inactive | 
21 | C=C(C)CN(CC)c1c([N+](=O)[O-])cc(C(F)(F)F)cc1[N+](=O)[O-] | inactive | 
22 | CC(C)N1C(=O)c2ccccc2NS1(=O)=O | inactive | 
23 | OC(c1ccc(Cl)cc1)(c1ccc(Cl)cc1)C(Cl)(Cl)Cl |  | 5.32 µM (active)
24 | Clc1nc(Cl)nc(Nc2ccccc2Cl)n1 | inactive | 
25 | CN/C(=N\[N+](=O)[O-])NCc1cnc(Cl)s1 | inactive | 
26 | CC1(C)C(C=C(Cl)Cl)C1C(=O)OC(C#N)c1cccc(Oc2ccccc2)c1 (stereo unspecified) | inactive | 
27 | CC1(C)CCC(=Cc2ccc(Cl)cc2)C1(O)Cn1cncn1 (stereo unspecified) | inactive | 
28 | CO/N=C(/C1=NOCCO1)c1ccccc1Oc1ncnc(Oc2ccccc2Cl)c1F |  | 20 µM (active)
29 | N#Cc1c[nH]cc1-c1cccc2c1OC(F)(F)O2 |  | 20 µM (active)
30 | CCOc1nc(F)cc2nc(S(=O)(=O)Nc3c(Cl)cccc3Cl)nn12 | inactive | 
31 | CC(C)C1(C)N=C(c2ncccc2C(=O)O)NC1=O (stereo unspecified) | inactive | 
